# Results reported in paper PMC5540273 (PLoS ONE, 2017).
# Key:
# Settings in all cases: concentration: 1 μM,replicates: in singlicate; n = 1
# CDK8 = test system: CDK8
# CDK9 = test system: CDK9
# CDKL1 = test system: CDKL1
# CDKL2 = test system: CDKL2
# CDKL3 = test system: CDKL3
# CDKL5 = test system: CDKL5
# CHEK1 = test system: CHEK1
# CHEK2 = test system: CHEK2
# CIT = test system: CIT
# CLK1 = test system: CLK1
# CLK2 = test system: CLK2
# CLK3 = test system: CLK3
# CLK4 = test system: CLK4
# CSF1R-autoinhibited = test system: CSF1R-autoinhibited
# CSF1R = test system: CSF1R
# CSK = test system: CSK
# CSNK1A1L = test system: CSNK1A1L
# CSNK1A1 = test system: CSNK1A1
# CSNK1D = test system: CSNK1D
# CSNK1E = test system: CSNK1E
# 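Also: KINOMEscan kinase panel screen.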
SMILES,%Inh (CDK8) [%],%Inh (CDK9) [%],%Inh (CDKL1) [%],%Inh (CDKL2) [%],%Inh (CDKL3) [%],%Inh (CDKL5) [%],%Inh (CHEK1) [%],%Inh (CHEK2) [%],%Inh (CIT) [%],%Inh (CLK1) [%],%Inh (CLK2) [%],%Inh (CLK3) [%],%Inh (CLK4) [%],%Inh (CSF1R-autoinhibited) [%],%Inh (CSF1R) [%],%Inh (CSK) [%],%Inh (CSNK1A1L) [%],%Inh (CSNK1A1) [%],%Inh (CSNK1D) [%],%Inh (CSNK1E) [%]
COc1cc(Nc2nccc(N3CCC(NC(=O)c4cccc(C#N)c4)C3)n2)cc(OC)c1OC (stereo not drawn) [GSK1379751],6,0,0,41,0,0,0,0,8,4,0,0,0,14,28,0,0,0,0,8
CCCC(=O)Nc1n[nH]c2ncccc12 [SB-601436],0,0,0,0,0,0,0,0,0,2,0,22,0,0,0,8,4,0,0,2
COC(=O)c1cccc(NC(=O)NC2CCN(c3ccnc(Nc4cc(OC)c(OC)c(OC)c4)n3)C2)c1 (stereo not drawn) [GSK1379767],56,1,14,67,0,0,0,58,10,0,0,0,8,34,26,0,0,28,0,13
Cc1cccc(-c2nc(Nc3ccncc3)c3sccc3n2)n1 [GW869641],8,11,22,0,15,31,0,0,96.6,4,15,23,22,42,10,7,17,65,90,94.9
O=C(Nc1ccc(Oc2ccc3nc(NC(=O)C4CC4)cn3n2)c(F)c1)c1cccn(-c2ccccc2)c1=O,63,6,45,74,25,0,0,0,30,1,0,0,0,0,100,0,15,39,0,0
CNC(=O)c1ccccc1Nc1nc(Nc2cccc(CS(C)(=O)=O)c2)ncc1C.O=CO [GSK1520489],4,0,28,52,0,0,16,86,45,99.3,94.6,86,98.9,90,99.8,95.1,63,46,25,20
N#Cc1cccc(C(=O)NC2CCN(c3ccnc(Nc4ccc(F)cc4)n3)C2)c1 (stereo not drawn) [GSK1379708],19,0,8,17,0,6,0,0,11,14,0,0,1,2,1,24,1,0,17,1
C[C@@H](Oc1cc(-n2cnc3ccc(-c4ccncc4)cc32)sc1C(N)=O)c1ccccc1Cl [GSK483724],57,3,16,78,32,0,0,0,98.8,98.2,83,37,97.1,0,14,11,17,0,28,44
Cn1ccc2ncnc(Oc3ccc(NC(=O)Nc4ccnc(C(F)(F)F)c4)c(Cl)c3)c21,95.5,0,34,3,0,19,0,2,18,0,0,0,0,6,92.3,0,16,0,0,0
